PHOSPHO1 inh – PubChem AID 1565; Phosphoethanolamine/phosphocholine phosphatase (Homo sapiens), Q8TCT1; recombinant PHOSPHO1, absorbance phosphatase assay; inhibition, % at 13.3 µM; actives 1.1% (n = 290,000); in the data active = inhibition above about 60%
Target sequence (Q8TCT1 whole entry, looked up): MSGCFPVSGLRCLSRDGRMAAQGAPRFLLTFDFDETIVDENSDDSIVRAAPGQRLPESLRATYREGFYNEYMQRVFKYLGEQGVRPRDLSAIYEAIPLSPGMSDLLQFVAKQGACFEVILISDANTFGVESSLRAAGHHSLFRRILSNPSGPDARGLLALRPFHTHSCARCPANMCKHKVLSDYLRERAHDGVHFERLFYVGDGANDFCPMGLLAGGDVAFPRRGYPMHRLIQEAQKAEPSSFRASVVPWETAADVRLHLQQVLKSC
TMEM16A inh – TMEM16A chloride channel inhibitors, primary screen, cell-based, HTS; Anoctamin-1 (Mus musculus), Q8BHY3; HEK293 TMEM16A/YFP iodide influx fluorescence, ionomycin; normalized B-score (activity score, 25-100; higher = stronger inhibition) at 10 µM; actives 1.2% (n = 310,000);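 active = ratio plate-corrected score three or more library SD toward inhibition, starting fluorescence score within five deviations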;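 also: score derived from kinetic fluorescence span divided by baseline fluorescence per well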
CHT inh – inhibitors of human choline transporter CHT; High affinity choline transporter 1 (Homo sapiens), Q9GZV3; CHT-expressing cells, membrane potential dye, choline response; hits give low values; B-score at 10 µM; actives 0.86% (n = 310,000); AID 488975, 2010;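 active = B-score over 3 SD under the library average, and starting fluorescence ratio not unusually high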;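 also: choline stimulus applied at its EC90 after an EC20 pre-addition; B-score computed on integrated fluorescence ratio after choline addition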
CHT allo act – CHT positive allosteric modulators, primary screen, cell-based, membrane potential dye, choline EC20; High affinity choline transporter 1 (Homo sapiens), Q9GZV3; CHT-expressing cells; hits give high values; LV-AA mutant CHT in HEK293 cells; B-score at 10 µM; actives 0.49% (n = 310,000); AID 488977, 2010;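 active = initial fluorescence not abnormally high and integrated response B-score, plate-corrected, over 3 SD above library mean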
TMEM16A act – TMEM16A chloride channel activators or potentiators, primary screen, cell-based, HTS; actives 0.3% (n = 340,000); HEK293 TMEM16A/YFP-H148Q/I152L, iodide quench fluorescence; hits give low values; AID 623877, 2012; B-score at 10 µM; Anoctamin-1 (Mus musculus), Q8BHY3;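 active = fluorescence-ratio B-score plate-corrected deviation score at least 3 library SD below zero, with starting fluorescence score within 5 deviations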;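 also: channel opened by trigger with iodide after compound preincubation; score built on the fluorescence ratio of max minus min over baseline; more negative score means more quench and so TMEM16A activation or potentiation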
HDAC3 inh – HDAC3 deacetylase inhibitors, primary screen, biochemical, fluorescence, cell-free homogeneous; Histone deacetylase 3 (Homo sapiens), O15379; recombinant HDAC3, fluorogenic peptide/trypsin coupled; inhibition, % at 8.3 µM; actives 0.15% (n = 320,000); AID 2718, 2010; in the data active = inhibition above about 26%, passing the limit was not always enough
Starred values were filed as active, the others as inactive; i = inactive; u = inconclusive; x = no result shown. A selection: hits, their analogues and other compounds. The true share with any hit is near 3.2%.

SMILES	PHOSPHO1 inh	TMEM16A inh	CHT inh	CHT allo act	TMEM16A act	HDAC3 inh
CCn1ccnc1CN(C)Cc1nc(-c2ccccc2)no1	60.1*	i	i	i	i	2.0
Nc1c(C(=O)O)ccc2c1C(=O)c1ccccc1C2=O	6.6	i	i	i	i	u
COc1ccc(C(=O)n2cnc3ccccc32)cc1	x	i	i	i	i	33.2*
CCc1nnc2n1N=C(c1ccc(-c3cc(Cl)ccc3Cl)o1)CS2	89.5*	i	i	i	i	4.3
COc1ccc(-n2c(SCc3cccnc3)nc3c(c2=O)SCC3)cc1OC	12.3	x	x	x	i	x
CSc1ccc(/C=C/C(=O)NC(=O)c2ccccc2O)cc1	41.2	25*	i	i	i	5.9
CC1=C(C(=O)Nc2ccc(F)cc2)C(c2ccncc2)C2=C(CCCC2=O)N1 (stereo not drawn)	-46.2	i	i	i	i	3.9
O=S(=O)(Nc1ccc(-c2ccc(N3CCOCC3)nn2)cc1)c1ccc(Cl)c(Cl)c1	x	25*	i	i	i	x
Cc1cccc(-c2nc3ccccc3c(=O)n2N)c1	28.0	i	i	i	i	-1.8
Cc1cc(Cl)ccc1N=c1ssnc1Cl	95.8*	i	i	i	i	6.8
COc1ccc(C(=O)c2ccc(N(C)C)cc2)c(OC)c1	25.8	i	i	i	i	7.8
CCOC(=O)c1c(NS(=O)(=O)Cc2ccccc2)sc2c1CCCC2	29.3	i	i	i	i	-0.4
Brc1ccc(C2=Nn3c(nnc3-c3n[nH]c4c3CCC4)SC2)cc1	10.9	i	i	i	i	7.9
Cc1[nH]c2ccccc2c1C(=O)C(=O)N1CCN(C)CC1	68.5*	i	i	i	i	3.6
CCOC(=O)Cc1nn(Cc2nc(-c3ccc(C)cc3)cs2)c(=O)c2ccccc12	23.1	25*	i	i	i	8.0
Cc1c(N2C(=O)/C(=C\c3ccccc3O)SC2=S)c(=O)n(-c2ccccc2)n1C	-60.9	i	i	i	i	-0.5
COC(=O)CSC1=C(C#N)C(=O)NC(c2ccccc2)S1 (stereo not drawn)	97.5*	i	i	i	i	6.9
NS(=O)(=O)c1cccc(NC(=O)CC(NC(=O)c2ccccc2Cl)c2ccccc2)c1 (stereo not drawn)	4.7	i	i	i	i	-1.7
CCC(CC)C(=O)Nc1c(C)n(C)n(-c2ccccc2)c1=O	7.8	i	i	i	i	-4.0
CCn1cc(C(=O)NCCCN(CC(C)C)CC(C)C)c(=O)c2cc(S(=O)(=O)N(C)C3CCCCC3)ccc21	22.2	i	i	i	-13*	10.9
Cc1ccc2sc(N3CCN(C(=O)c4ccc([N+](=O)[O-])o4)CC3)nc2c1C	x	i	i	i	i	-7.5
Cc1n[nH]c(=S)c2nn(-c3ccccc3F)c(C)c12	64.9*	x	x	x	i	x
Cc1ccc(S(=O)(=O)N2CCCC2C(=O)N2CCCCCC2)cc1 (stereo not drawn)	-3.3	i	i	i	i	-1.9
CCC(=O)Oc1ccc(C(CC)C(CC)c2ccc(OC(=O)CC)cc2)cc1 (stereo not drawn)	13.3	100*	i	i	i	x
COC(=O)C1CCN(CC(=O)Nc2cc(Cl)ccc2OC)CC1	-18.8	i	-9.68*	i	x	-4.1
SMILES	PHOSPHO1 inh	TMEM16A inh	CHT inh	CHT allo act	TMEM16A act	HDAC3 inh
Brc1ccc(-c2cnc3n2CCCC3)cc1	-29.8	i	i	i	i	2.4
O=C(C[n+]1cccc2ccccc21)c1ccccc1	4.9	i	i	i	i	0.2
Cn1c(N)c(C(=O)CSc2nnc(C3CC3)n2Cc2ccccc2)c(=O)n(C)c1=O	x	x	x	x	i	0.9
CCOC(=O)Cc1csc(NC(=S)NC(=O)c2cc(OC)cc(OC)c2)n1	-60.3	i	i	i	i	4.9
Cc1cc(C)n2nc(SCC(=O)N/N=C/c3ccccc3F)nc2n1	25.8	i	i	i	i	-7.6
O=C(c1ccccc1F)N1CCN(S(=O)(=O)c2ccc3c(c2)OCCO3)CC1	-8.8	i	i	i	i	31.9*
CC(C)CN(C(=O)CCNC(=O)c1ccc(Cl)cc1)c1c(N)n(CC(C)C)c(=O)[nH]c1=O	x	x	x	x	i	0.2
CCCOc1ccc(/C=C2\SC(=S)N(CC3CCCO3)C2=O)cc1 (stereo not drawn)	-5.1	i	i	i	i	-1.2
O=S(=O)(c1ccccc1)c1nc(Nc2ccccc2N2CCOCC2)sc1Cl	79.2*	i	i	i	i	7.7
CC(C)C[C@H](NC(=O)c1nc[nH]c1C(=O)NC1CCN(C(=O)OC(C)(C)C)CC1)C(=O)OCc1ccccc1	0.8	i	i	i	i	43.9*
COc1ccc(OC)c(C2CC(=O)N3CN(c4ccc(C)c(Cl)c4)CSC3=C2C#N)c1 (stereo not drawn)	78.6*	i	i	i	i	10.9
Cc1c(C(c2cccc([N+](=O)[O-])c2O)c2c(C)n(C)n(-c3ccccc3)c2=O)c(=O)n(-c2ccccc2)n1C	42.0	i	i	i	i	-0.1
NNC(=O)c1ccc(COc2ccc3c(c2)CCC3)o1	8.4	i	i	i	i	-1.8
CCn1c(=O)c2c(n3cnnc13)-c1ccccc1CC21CCCCC1	-8.3	i	i	i	-9.62*	-0.9
Cc1onc(-c2ccccc2Cl)c1C(=O)O/N=C(\N)c1ccccc1	22.6	i	i	i	i	-3.1
N#CC(c1ccccc1)c1ccc(C(=O)c2ccc(F)cc2)cc1 (stereo not drawn)	9.1	i	i	i	i	-4.0
COCc1cc(C)nc2sc(C(=O)Nc3nccs3)c(N)c12	82.8*	i	i	i	i	-6.4
O=C(O)C1=CC[C@@H](c2ccc(Cl)cc2)N(S(=O)(=O)c2ccc(Cl)cc2)[C@H]1c1cccc(Cl)c1	x	100*	i	i	i	10.0
CC(C)CCNC(=O)NC(=O)COC(=O)c1cc(S(=O)(=O)N2CCOCC2)ccc1N1CCCCC1	-2.1	i	i	i	-12*	11.6
COc1cc(NC(=S)N2CCN(CCO)CC2)cc(OC)c1	34.0	i	i	i	i	-0.9

Assay outcomes deposited in PubChem BioAssay by several laboratories.
